Laboratory results as given in PubChem BioAssay AID1159580 (chemical genetic matrix, 2015).
The campaign covered roughly 5,500 compounds. About 2,000 (36%) were called active. Roughly 18% stayed inconclusive and do not appear here. Rule as the data show it: active = normalized growth mostly below about 0.91 (no sharp cut-off); inconclusive = no clear call, values can overlap the other calls; inactive = mostly above about 0.92. Some of the results follow.

Test: chemical genetic growth profiling, strain panel (AID 1159580);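 also: tested at 20 µM; growth read once vehicle control cultures reached saturation at 30 °C; 1 = growth at the plate median or of vehicle wells; lower values mean less growth of the strain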
Conditions: growth OD

Measured: normalized growth

COc1cc2c(cc1OC)C(=O)OC2
inactive: S. cerevisiae deletion strains, locus YJR075W, strain HOC1, hits give low values 1.01 | S. cerevisiae deletion strains, locus YKL009W, strain mrt4, hits give low values 1.05 | S. cerevisiae deletion strains, locus YKL068W, hits give low values 1 | S. cerevisiae deletion strains, locus YKL085W, strain MDH1 (second series), hits give low values 1.01 | S. cerevisiae deletion strains, locus YKL085W, strain MDH1, hits give low values 1.01 | S. cerevisiae deletion strains, locus YKL160W, strain elf1, hits give low values 0.994 | S. cerevisiae deletion strains, locus YKL190W, strain CNB1, hits give low values 1 | S. cerevisiae deletion strains, locus YKR001C, strain vps1, hits give low values 1.01 | S. cerevisiae deletion strains, locus YKR026C, strain gcn3, hits give low values 0.992 | S. cerevisiae deletion strains, locus YKR091W, strain srl3, hits give low values 0.996 | S. cerevisiae deletion strains, locus YLL001W, strain dnm1, hits give low values 0.996 | S. cerevisiae deletion strains, locus YLL026W, hits give low values 0.991 | S. cerevisiae deletion strains, locus YLL041C, strain sdh2, hits give low values 1 | S. cerevisiae deletion strains, locus YLR027C, strain aat2, hits give low values 1 | S. cerevisiae deletion strains, locus YLR039C, strain RIC1, hits give low values 1.02 | S. cerevisiae deletion strains, locus YLR058C, strain SHM2, hits give low values 1.01 | S. cerevisiae deletion strains, locus YLR102C, strain apc9, hits give low values 1 | S. cerevisiae deletion strains, locus YLR113W, strain HOG1, hits give low values 0.971 | S. cerevisiae deletion strains, locus YLR221C, strain rsa3, hits give low values 1.01 | S. cerevisiae deletion strains, locus YLR258W, strain gsy2, hits give low values 0.992 | S. cerevisiae deletion strains, locus YLR262C, strain YPT6 (second series), hits give low values 1.02 | S. cerevisiae deletion strains, locus YLR262C, strain YPT6, hits give low values 1.02 | S. cerevisiae deletion strains, locus YLR268W, strain sec22, hits give low values 0.979 | S. cerevisiae deletion strains, locus YLR320W, strain mms22, hits give low values 0.995 | S. cerevisiae deletion strains, locus YLR330W, strain CHS5, hits give low values 1.01 | S. cerevisiae deletion strains, locus YLR342W, strain FKS1 (second series), hits give low values 1.07 | S. cerevisiae deletion strains, locus YLR342W, strain FKS1, hits give low values 0.999 | S. cerevisiae deletion strains, locus YLR357W, strain rsc2, hits give low values 0.96 | S. cerevisiae deletion strains, locus YLR370C, strain arc18, hits give low values 0.997 | S. cerevisiae deletion strains, locus YLR371W, strain rom2, hits give low values 1.01 | S. cerevisiae deletion strains, locus YLR384C, strain iki3, hits give low values 0.988 | S. cerevisiae deletion strains, locus YLR418C, strain cdc73, hits give low values 0.925 | S. cerevisiae deletion strains, locus YML016C, strain PPZ1, hits give low values 1 | S. cerevisiae deletion strains, locus YML032C, strain rad52, hits give low values 1.01 | S. cerevisiae deletion strains, locus YML120C, strain ndi1, hits give low values 1.01 | S. cerevisiae deletion strains, locus YML124C, strain tub3, hits give low values 0.994 | S. cerevisiae deletion strains, locus YMR058W, strain fet3, hits give low values 0.999 | S. cerevisiae deletion strains, locus YMR078C, strain ctf18, hits give low values 1 | S. cerevisiae deletion strains, locus YMR125W, strain sto1, hits give low values 0.984 | S. cerevisiae deletion strains, locus YMR129W, hits give low values 0.992 | S. cerevisiae deletion strains, locus YMR205C, strain PFK2, hits give low values 1.01 | S. cerevisiae deletion strains, locus YMR223W, strain ubp8, hits give low values 1.02 | S. cerevisiae deletion strains, locus YMR231W, strain pep5, hits give low values 0.99 | S. cerevisiae deletion strains, locus YMR263W, strain SAP30, hits give low values 0.994 | S. cerevisiae deletion strains, locus YMR307W, strain GAS1, hits give low values 1.09 | S. cerevisiae deletion strains, locus YNL067W, strain RPL9B, hits give low values 0.997 | S. cerevisiae deletion strains, locus YNL071W, strain lat1, hits give low values 0.995 | S. cerevisiae deletion strains, locus YNL128W, strain TEP1, hits give low values 0.99 | S. cerevisiae deletion strains, locus YNL153C, strain GIM3, hits give low values 0.978 | S. cerevisiae deletion strains, locus YNL183C, strain NPR1, hits give low values 0.987 | S. cerevisiae deletion strains, locus YNL209W, strain ssb2, hits give low values 0.979 | S. cerevisiae deletion strains, locus YNL233W, strain BNI4, hits give low values 0.992 | S. cerevisiae deletion strains, locus YNL248C, strain rpa49, hits give low values 0.978 | S. cerevisiae deletion strains, locus YNL250W, strain rad50, hits give low values 0.995 | S. cerevisiae deletion strains, locus YNL271C, strain bni1, hits give low values 1 | S. cerevisiae deletion strains, locus YNL298W, strain CLA4, hits give low values 1.02 | S. cerevisiae deletion strains, locus YNL307C, strain MCK1, hits give low values 1.02 | S. cerevisiae deletion strains, locus YNL322C, strain KRE1 (second series), hits give low values 0.996 | S. cerevisiae deletion strains, locus YNL322C, strain KRE1, hits give low values 1.01 | S. cerevisiae deletion strains, locus YNR049C, strain mso1, hits give low values 1 | S. cerevisiae deletion strains, locus YNR052C, strain pop2, hits give low values 1.01 | S. cerevisiae deletion strains, locus YOL006C, strain TOP1, hits give low values 0.996 | S. cerevisiae deletion strains, locus YOL012C, strain htz1 0.744 | S. cerevisiae deletion strains, locus YOL147C, strain pex11, hits give low values 1 | S. cerevisiae deletion strains, locus YOR001W, strain rrp6, hits give low values 0.993 | S. cerevisiae deletion strains, locus YOR061W, strain CKA2, hits give low values 1 | S. cerevisiae deletion strains, locus YOR069W, strain VPS5, hits give low values 1.01 | S. cerevisiae deletion strains, locus YOR070C, strain gyp1, hits give low values 0.984 | S. cerevisiae deletion strains, locus YOR080W, strain dia2, hits give low values 1.01 | S. cerevisiae deletion strains, locus YOR083W, strain WHI5, hits give low values 0.996 | S. cerevisiae deletion strains, locus YOR106W, strain vam3, hits give low values 0.99 | S. cerevisiae deletion strains, locus YOR136W, strain idh2, hits give low values 1 | S. cerevisiae deletion strains, locus YOR144C, strain elg1, hits give low values 1 | S. cerevisiae deletion strains, locus YOR184W, strain ser1, hits give low values 1.04 | S. cerevisiae deletion strains, locus YOR231W, strain MKK1, hits give low values 0.991 | S. cerevisiae deletion strains, locus YOR265W, strain rbl2, hits give low values 1.01 | S. cerevisiae deletion strains, locus YOR270C, strain vph1, hits give low values 0.971 | S. cerevisiae deletion strains, locus YOR290C, strain snf2, hits give low values 1.01 | S. cerevisiae deletion strains, locus YOR316C, strain cot1, hits give low values 1.01 | S. cerevisiae deletion strains, locus YPL051W, strain arl3, hits give low values 0.994 | S. cerevisiae deletion strains, locus YPL055C, strain LGE1, hits give low values 0.973 | S. cerevisiae deletion strains, locus YPL078C, strain atp4, hits give low values 1.01 | S. cerevisiae deletion strains, locus YPL106C, strain sse1, hits give low values 0.901 | S. cerevisiae deletion strains, locus YPL240C, strain hsp82, hits give low values 0.988 | S. cerevisiae deletion strains, locus YPL241C, strain CIN2, hits give low values 1 | S. cerevisiae deletion strains, locus YPL256C, strain CLN2, hits give low values 1 | S. cerevisiae deletion strains, locus YPR119W, strain clb2, hits give low values 0.995 | S. cerevisiae deletion strains, locus YPR141C, strain kar3, hits give low values 1 | S. cerevisiae deletion strains, locus YPR163C, strain tif3, hits give low values 0.989 | S. cerevisiae deletion strains, locus YPR167C, strain met16, hits give low values 1 | S. cerevisiae deletion strains, strain wtn01, hits give low values 1 | S. cerevisiae strains, strain wild type, hits give low values 1.01
